TDP1 cell noCPT: qHTS for Inhibitors of human tyrosyl-DNA phosphodiesterase 1 (TDP1): qHTS in cells in absence of CPT. DT40 Tdp1-/- hTDP1 cells, no CPT, ATP luminescence, 48 h. Potency, µM (highest dose often 46.2 µM), for the others: top-dose activity change, negative = growth inhibition, hits mostly inhibitors. actives 15% (n = 420,000). AID 686978, 2013; also: potency is read from the fitted curve at half-maximal effect; nearly all actives have a fitted effect of over 55% in size
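Chicken DT40 Tdp1-/- cells stably complemented with human TDP1 were seeded at 400 cells/well with DMSO in place of 20 nM camptothecin. After compound pinning, cells grew at least 48 hr at 37 °C; viability read by CellTiter-Glo luminescence.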
CtBP-E1A inh: inhibitors of CtBP/E1A interaction; AlphaScreen GST-E1A/His-CtBP binding, 1536-well; hits give low values; activity change, % (no concentration beside the values); actives 0.49% (n = 340,000); in the data active = activity change below about -65%; inconclusive = mostly about -30% to -63%
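In 5 uL wells, 23 nL compound meets equimolar GST-E1A and His-CtBP (5X stock 125 nM each) for 2 h, 37 °C. Beads (5X, 50 ug/mL) then 1 h, 37 °C, dark.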
Six1-Eya2 inh: blocks human Six1 binding to Eya2 | activity change, % (test concentration not listed) | AlphaScreen GST-Six1/His-Eya2 binding, biochemical; hits give low values | actives 0.56% (n = 360,000) | Q15475+O00167; in the data active = activity change below about -65%; inconclusive = mostly about -30% to -63%
Target sequence (O00167 whole entry, looked up): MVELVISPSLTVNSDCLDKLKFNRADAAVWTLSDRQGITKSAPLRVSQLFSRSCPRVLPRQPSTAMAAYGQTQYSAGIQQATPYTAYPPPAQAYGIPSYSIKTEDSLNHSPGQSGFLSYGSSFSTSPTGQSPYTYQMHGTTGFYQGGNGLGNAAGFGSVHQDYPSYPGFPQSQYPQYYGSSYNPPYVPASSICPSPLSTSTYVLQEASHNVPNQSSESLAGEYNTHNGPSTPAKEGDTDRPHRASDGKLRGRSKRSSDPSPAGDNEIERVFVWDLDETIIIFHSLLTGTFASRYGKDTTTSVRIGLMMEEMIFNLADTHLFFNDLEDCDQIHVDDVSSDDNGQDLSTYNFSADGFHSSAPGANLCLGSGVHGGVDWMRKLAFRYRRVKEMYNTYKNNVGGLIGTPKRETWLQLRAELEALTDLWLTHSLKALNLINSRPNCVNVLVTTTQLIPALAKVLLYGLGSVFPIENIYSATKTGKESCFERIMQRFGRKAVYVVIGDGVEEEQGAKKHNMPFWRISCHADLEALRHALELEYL
Target sequence (Q15475 whole entry, looked up): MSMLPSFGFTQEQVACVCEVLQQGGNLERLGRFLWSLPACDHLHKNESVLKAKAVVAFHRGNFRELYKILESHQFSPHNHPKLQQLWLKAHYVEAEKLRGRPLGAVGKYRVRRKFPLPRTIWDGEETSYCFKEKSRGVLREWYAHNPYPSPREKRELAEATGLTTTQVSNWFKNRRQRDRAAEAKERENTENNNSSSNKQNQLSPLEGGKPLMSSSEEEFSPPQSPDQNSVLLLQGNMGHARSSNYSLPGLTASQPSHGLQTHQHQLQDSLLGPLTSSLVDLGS
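Homogeneous AlphaScreen proximity assay pairing GST-Six1 with His-tagged Eya2 (added as 5X mix: 250 nM and 500 nM) in 50 mM Tris pH 8.0, 300 mM NaCl, 1 mM TCEP. Glutathione donor and nickel acceptor beads; 1 h, 37 °C, dark.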
TDP1 block: blocks human tyrosyl-DNA phosphodiesterase 1; Q9NUW8; recombinant TDP1, AlphaScreen DNA substrate cleavage; Potency, µM (top dose mostly 130 µM), without a hit: at the top dose activity change, negative = inhibition, most hits filed as inhibitors; actives 0.28% (n = 350,000); AID 485290; also: potency is read from the fitted curve at half-maximal effect; nearly all actives have a fitted effect of over 40% in size
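Recombinant E. coli-expressed Tdp1 (1 nM) preincubated with compound 15 min at RT, then 5'-biotin/3'-phosphotyrosine-FITC DNA substrate (15 nM) added for 5 min. AlphaScreen beads (10 ug/ml) added, 10 min RT; tyrosine-FITC cleavage read as signal loss.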
IL1B secr inh: inhibitors of inflammasome signaling (IL-1 beta secretion); THP-1 LPS/ATP IL-1B secretion, AlphaLISA, 16 h; hits give low values; actives 4.7% (n = 360,000); activity change, % at 57.5 µM; in the data active = activity change below about -50%; inconclusive = mostly about -30% to -49%
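Secreted IL-1B measured by AlphaLISA bead assay after 16 h compound exposure of THP-1 cells; compounds (final up to 57.5 uM) added 1 h before LPS (250 ng/mL) and ATP (1.25 mM) stimulation; lower signal means less secretion.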
DT40 TDP1 CPT: growth inhibition of DT40 Tdp1-/-;hTDP1 cells with camptothecin (screen for TDP1 inhibitors). chicken DT40 Tdp1-/-;hTDP1 cells + 20 nM CPT, ATP luminescence, 48 h. Potency, µM (titrated, usually from 46.2 µM), without a hit: at the highest dose activity change, negative = growth inhibition, hits mostly inhibitors. actives 12% (n = 420,000). AID 686979; also: potency is read from the fitted curve at half-maximal effect; nearly all actives have a fitted effect of over 55% in size
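Cell growth measured by CellTiter-Glo luminescence after a minimum 48 h, 37 C compound exposure with 20 nM CPT in Tdp1-knockout DT40 cells stably expressing hTDP1, seeded 400/well; qHTS titration format.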
The depositor's hits bear a star; ? = inconclusive; · = no result given; [ ] = dose if it differs, or a comment. Rows were chosen to be rich in hits. Some 18% of all compounds tested hit in one or more screens of this group. Unless noted, calls follow the shape of the dose curve; as a rule, active = well fitted curve in the direction sought with a large enough effect; inconclusive = small, poorly fitted or top-dose-only effect, or another doubt; inactive = no such curve, though single readings can be large; an effect the other way counts as inactive or inconclusive. % is scaled to controls: 0 for no effect and ±100 for the full control effect.

SMILES	TDP1 cell noCPT	CtBP-E1A inh	Six1-Eya2 inh	TDP1 block	IL1B secr inh	DT40 TDP1 CPT
COc1cc(/C=N/Nc2ccc(S(N)(=O)=O)cc2)cc(OC)c1OC	20.6µM*	-1.7	?	2.4%	-1.6	?
c1ccc(-c2ccc(C(c3ccccc3)n3ccnc3)cc2)cc1 (centres undefined)	23.1µM*	-7.1	-2.1	10.8%	-22.1	10.3µM*
O=C(CNC(=O)c1cccs1)NCC(=O)OCC(=O)c1ccc([N+](=O)[O-])cc1	?	2.3	-3.1	-4.6%	-0.2	18.4µM*
O=C1NC(=O)N(Cc2ccccc2)C(=O)/C1=C/c1cnn(-c2ccccc2)c1	·	·	·	-2.6%	·	·
Cn1ncc(Cl)c1C(=O)N1CCC2(CC1)OCCO2	10.5%	3.6	0.8	1.1%	3.1	-3.2%
CCN(CC)S(=O)(=O)c1ccc2c(c1)c(=O)c(C(=O)NCc1ccccc1OC)cn2C	18.4µM*	·	·	2.3%	·	23.1µM*
CC(=O)Nc1ccc(C(=O)OCC(=O)Nc2ccc(Cl)cc2C(=O)c2ccccc2)cc1	?	13.1	-4.7	8.3%	11.8	-14.1%
COC(=O)c1ccc(N2CCN(C)CC2)c([N+](=O)[O-])c1	-0.3%	19.6	4.2	5.5%	-5.7	5.4%
CC(C)OP(=O)(OC(C)C)C(O)c1ccccc1F (centres undefined)	-2.5%	9.7	6.0	0.0%	8.1	19.8%
CNC(=O)Oc1cccc2c1OC(C)(C)O2	?	-2.7	5.6	-2.7%	-1.2	?
Cc1cccc(NC(N)=S)c1	-17.7%	11.5	-1.6	2.1%	27.3	-22.9%
Cc1cc(-n2c(/C=C/c3ccc(Br)s3)nc3ccccc3c2=O)ccc1Br	?	·	·	10.4%	·	14.6µM*
COc1ccc(NC(=O)c2oc3ccc(S(=O)(=O)N(C)C4CCCCC4)cc3c2C)cc1	8.2µM*	·	·	10.4%	·	10.3µM*
Cc1ncoc1C(=O)NCC1=C(c2ccc(S(C)(=O)=O)cc2)C[C@@H]2CC[C@H]1N2Cc1ccco1	3.8%	1.8	2.5	·	-6.8	2.5%
CN(C)c1ccc(C(O)P(=O)(OCc2ccccc2)c2ccc(N(C)C)cc2)cc1 (centres undefined)	?	-21.1	-17.9	8.4%	-15.1	?
CCCN(c1ccc(C(C)C)cc1)S(=O)(=O)c1ccc2c(c1)CCN2C(=O)CC	7.31µM*	·	·	-2.5%	·	?
C=CCOC(Cn1ccnc1)c1ccc(Cl)cc1Cl (centres undefined)	9.44µM*	·	-1.1	3.1%	8.1	29.9µM*
c1ccc2c[n+](CCCCCCCCCC[n+]3ccc4ccccc4c3)ccc2c1	8.33µM*	·	·	·	·	10.5µM*
COc1ccc(N2C(=O)C(=O)N(c3ccc(OC)cc3)P2(=O)N(CCCl)CCCl)cc1	-14.9%	0.8	-15.2	·	-0.7	-24.0%
O=c1c2ccccc2nc(/C=C/c2ccc(O)cc2)n1-c1cccc(O)c1	?	-7.5	-21.6	?	24.2	?
S=P(N1CCCCCC1)(N1CC1)N1CC1	4.11µM*	5.0	-6.5	·	-7.6	3.26µM*
C=CCN1C(=O)NC(=O)/C(=C\c2ccc(-c3ccccc3[N+](=O)[O-])o2)C1=O	18.4µM*	-7.9	-1.8	-3.1%	-99.6*	?
COc1ccc(C2(C#N)CC[N+](C)(C)CC2)cc1	-14.1%	0.9	8.6	3.8%	21.0	0.6%
Cc1cc(=O)oc2cc(OCC(=O)N3C[C@H]4C[C@@H](C3)c3cccc(=O)n3C4)ccc12	-0.1%	0.2	0.3	·	9.9	-6.4%
NC(Cc1ccccc1)c1csc(Nc2ccccn2)n1 (centres undefined)	?	-90.3*	-86.0*	·	-18.6	?
SMILES	TDP1 cell noCPT	CtBP-E1A inh	Six1-Eya2 inh	TDP1 block	IL1B secr inh	DT40 TDP1 CPT
CN(C)C(Cc1ccc(Cl)cc1)C(=O)c1ccccc1 (centres undefined)	-10.6%	7.1	1.6	0.0%	-9.4	-2.9%
C=CC[C@H](CC(=O)N(CCO)Cc1ccccc1)C(=O)NC[C@H](OC(=O)[C@@H](CC=C)CC(=O)OC(C)(C)C)c1ccccc1	23.1µM*	-1.7	0.4	0.0%	-71.3*	20.6µM*
Cc1ccc2nc(N)[nH]c(=O)c2c1Sc1ccncc1	0.376µM*	·	·	·	·	?
Oc1cc2c(cc1O)[C@H]1c3ccccc3CN[C@H]1CC2	18.4µM*	·	·	7.3%	·	18.4µM*
CCOc1ccc(NCc2cccn2-c2nnc(N3CCC(C(=O)NC(C)c4ccccc4)CC3)s2)cc1 (centres undefined)	8.2µM*	·	·	6.8%	·	20.6µM*
CCCNS(=O)(=O)c1ccc(OCC(=O)N2CCN(Cc3ccc4c(c3)OCO4)CC2)cc1	11.6µM*	-1.9	2.2	-3.3%	-19.7	?
CS(=O)(=O)N1CCN(C(=N)N[N+](=O)[O-])CC1	?	4.8	3.0	1.2%	18.5	?
Cc1ccccc1C(=O)N1Cc2cnnn2-c2ccccc2C1C#N (centres undefined)	-19.7%	2.1	4.1	·	11.6	-8.5%
COc1ccccc1OC(C)C(=O)N1CCC(Cc2ccccc2)CC1 (centres undefined)	?	0.3	1.4	10.2%	-72.4*	16.4µM*
O=C1NC(=O)N(c2ccccc2)C(=O)/C1=C/c1ccc(Sc2ccccc2)o1	?	1.4	-4.4	-11.6%	-101.0*	?
COc1ccc2c(c1)C(c1ccc(N(CCCl)CCCl)cc1)=NCC2	13µM*	-14.0	-13.6	·	-89.9*	16.4µM*
O=C1NC(=O)N(Cc2ccco2)C(=O)/C1=C/c1ccc(-c2cccc([N+](=O)[O-])c2)o1	?	0.2	?	·	?	18.4µM*
CC(C)=CCCC1(C)C=Cc2c(O)c3c(c(CC=C(C)C)c2O1)OC12C(=CC4CC1C(C)(C)OC2(C/C=C(/C)C(=O)O)C4=O)C3=O (centres undefined)	1.03µM*	·	·	12.9%	·	0.92µM*
COc1ccc(C(C)(C)C)cc1NC(=O)CCCn1c(=O)oc2ccccc21	?	-18.4	-4.2	3.0%	-13.8	-23.9%
CC(C)(C)n1nnnc1C(c1cccs1)N1CCC2(CC1)C(=O)NCN2c1ccccc1 (centres undefined)	?	-3.4	-10.7	·	-17.0	-19.4%
COC(=O)C1=C(c2ccc(F)cc2OCc2ccccc2)C[C@@H]2CC[C@H]1N2C	16.4µM*	·	-2.1	-0.2%	-18.3	23.1µM*
